From the supplement of paper PMC12067093, “Discovery and optimisation of a covalent ligand for TRIM25 and its application to targeted protein ubiquitination” (Chemical Science, 2025)
Targets with the largest changes are over-represented here; the source holds about 21,000 in all.

Compound: CC1Cc2ccccc2N1C(=O)C1CCCN(C1)C(=O)CCl (mixture of isomers) [TRIM25 ligand 11 (diastereomer mixture)]
Test: probe-labelled cysteine peptide fold change vs DMSO (competition) (log2 fold change); higher = less target engagement (more negative = stronger competition)
Settings: THP-1, incubation time: 4 h
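Further: competitive chemoproteomic profiling in live THP-1 cells with an iodoacetamide desthiobiotin (IA-DTB) probe, comparing probe-labelled peptide intensities in compound-treated cells against DMSO-treated controls.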

UniProt P12955, sequence (P12955 whole entry, looked up): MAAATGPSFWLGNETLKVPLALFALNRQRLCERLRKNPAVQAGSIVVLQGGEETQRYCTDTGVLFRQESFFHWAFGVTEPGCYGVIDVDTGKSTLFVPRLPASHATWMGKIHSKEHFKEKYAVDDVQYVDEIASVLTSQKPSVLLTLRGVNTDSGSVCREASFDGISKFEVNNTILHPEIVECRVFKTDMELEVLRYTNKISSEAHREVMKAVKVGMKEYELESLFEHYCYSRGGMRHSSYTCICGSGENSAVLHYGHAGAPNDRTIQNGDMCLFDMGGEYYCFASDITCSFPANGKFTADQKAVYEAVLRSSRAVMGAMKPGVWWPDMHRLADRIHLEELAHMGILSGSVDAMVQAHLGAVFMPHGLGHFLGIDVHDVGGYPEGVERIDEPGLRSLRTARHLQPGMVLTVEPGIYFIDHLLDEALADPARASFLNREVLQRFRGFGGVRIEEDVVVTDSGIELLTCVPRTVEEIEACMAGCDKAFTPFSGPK
UniProt Q9BZL4, sequence (Q9BZL4 whole entry, looked up): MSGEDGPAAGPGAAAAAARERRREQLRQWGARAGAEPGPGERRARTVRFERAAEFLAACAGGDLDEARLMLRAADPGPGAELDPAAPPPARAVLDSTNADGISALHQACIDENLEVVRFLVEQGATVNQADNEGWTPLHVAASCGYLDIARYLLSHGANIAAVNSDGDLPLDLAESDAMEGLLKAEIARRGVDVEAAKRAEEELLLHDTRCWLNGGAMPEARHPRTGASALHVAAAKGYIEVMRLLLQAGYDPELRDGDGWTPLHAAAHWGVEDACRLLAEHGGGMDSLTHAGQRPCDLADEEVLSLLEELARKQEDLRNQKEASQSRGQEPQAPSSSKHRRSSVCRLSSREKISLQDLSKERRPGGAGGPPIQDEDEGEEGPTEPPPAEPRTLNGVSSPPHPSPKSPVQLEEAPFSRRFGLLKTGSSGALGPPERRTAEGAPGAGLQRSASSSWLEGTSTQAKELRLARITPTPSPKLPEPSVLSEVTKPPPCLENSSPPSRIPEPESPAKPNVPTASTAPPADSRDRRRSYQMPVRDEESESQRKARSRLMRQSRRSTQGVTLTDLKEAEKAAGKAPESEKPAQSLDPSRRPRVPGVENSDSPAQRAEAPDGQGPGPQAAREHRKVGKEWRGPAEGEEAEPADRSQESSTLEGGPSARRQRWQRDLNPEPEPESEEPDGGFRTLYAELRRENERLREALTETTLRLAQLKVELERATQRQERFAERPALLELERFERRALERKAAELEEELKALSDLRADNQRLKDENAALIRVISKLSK
UniProt Q99570, sequence (Q99570 whole entry, looked up): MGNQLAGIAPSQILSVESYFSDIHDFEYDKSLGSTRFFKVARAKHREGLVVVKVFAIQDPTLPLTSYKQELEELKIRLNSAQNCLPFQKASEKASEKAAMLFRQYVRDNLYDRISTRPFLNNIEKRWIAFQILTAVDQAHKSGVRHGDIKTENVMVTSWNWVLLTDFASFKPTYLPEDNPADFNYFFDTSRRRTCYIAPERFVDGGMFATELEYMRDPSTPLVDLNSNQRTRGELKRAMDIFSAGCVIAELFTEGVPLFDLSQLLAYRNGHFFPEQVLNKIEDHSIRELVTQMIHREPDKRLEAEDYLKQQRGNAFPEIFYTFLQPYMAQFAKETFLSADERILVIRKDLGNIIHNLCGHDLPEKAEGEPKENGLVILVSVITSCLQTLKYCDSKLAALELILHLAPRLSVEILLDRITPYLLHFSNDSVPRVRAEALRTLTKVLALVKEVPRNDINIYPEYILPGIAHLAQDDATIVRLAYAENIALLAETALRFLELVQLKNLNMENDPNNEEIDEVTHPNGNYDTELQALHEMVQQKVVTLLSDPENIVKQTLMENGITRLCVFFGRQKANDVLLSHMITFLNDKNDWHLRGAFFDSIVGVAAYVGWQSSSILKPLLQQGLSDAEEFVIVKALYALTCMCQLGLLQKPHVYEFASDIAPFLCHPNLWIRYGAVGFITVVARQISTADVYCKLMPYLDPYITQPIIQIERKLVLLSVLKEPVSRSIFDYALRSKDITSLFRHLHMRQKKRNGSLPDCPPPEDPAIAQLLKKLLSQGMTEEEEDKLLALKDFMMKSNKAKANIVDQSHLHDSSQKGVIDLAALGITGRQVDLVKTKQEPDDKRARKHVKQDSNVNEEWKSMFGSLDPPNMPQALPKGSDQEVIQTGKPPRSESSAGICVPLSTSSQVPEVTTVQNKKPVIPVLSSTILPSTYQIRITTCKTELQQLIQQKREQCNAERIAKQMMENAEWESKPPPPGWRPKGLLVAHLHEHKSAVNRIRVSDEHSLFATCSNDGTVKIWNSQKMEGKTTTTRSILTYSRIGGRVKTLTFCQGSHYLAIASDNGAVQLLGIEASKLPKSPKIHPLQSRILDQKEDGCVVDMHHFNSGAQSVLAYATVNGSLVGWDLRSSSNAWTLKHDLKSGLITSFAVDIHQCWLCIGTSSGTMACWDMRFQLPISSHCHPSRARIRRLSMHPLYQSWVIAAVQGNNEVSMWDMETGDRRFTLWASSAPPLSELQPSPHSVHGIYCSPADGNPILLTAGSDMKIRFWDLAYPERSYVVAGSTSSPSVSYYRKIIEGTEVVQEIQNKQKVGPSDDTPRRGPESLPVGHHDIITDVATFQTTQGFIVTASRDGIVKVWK
UniProt O15160, sequence (O15160 whole entry, looked up): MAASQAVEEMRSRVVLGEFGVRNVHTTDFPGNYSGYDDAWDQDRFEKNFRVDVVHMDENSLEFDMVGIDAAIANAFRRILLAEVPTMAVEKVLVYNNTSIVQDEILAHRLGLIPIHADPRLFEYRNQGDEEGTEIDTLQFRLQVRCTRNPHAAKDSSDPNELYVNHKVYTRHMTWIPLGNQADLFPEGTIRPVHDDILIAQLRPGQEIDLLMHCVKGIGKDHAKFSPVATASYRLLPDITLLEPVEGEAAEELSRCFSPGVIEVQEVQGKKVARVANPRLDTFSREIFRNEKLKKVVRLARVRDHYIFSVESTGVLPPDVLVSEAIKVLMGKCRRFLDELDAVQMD
UniProt Q9UIL8, sequence (Q9UIL8 whole entry): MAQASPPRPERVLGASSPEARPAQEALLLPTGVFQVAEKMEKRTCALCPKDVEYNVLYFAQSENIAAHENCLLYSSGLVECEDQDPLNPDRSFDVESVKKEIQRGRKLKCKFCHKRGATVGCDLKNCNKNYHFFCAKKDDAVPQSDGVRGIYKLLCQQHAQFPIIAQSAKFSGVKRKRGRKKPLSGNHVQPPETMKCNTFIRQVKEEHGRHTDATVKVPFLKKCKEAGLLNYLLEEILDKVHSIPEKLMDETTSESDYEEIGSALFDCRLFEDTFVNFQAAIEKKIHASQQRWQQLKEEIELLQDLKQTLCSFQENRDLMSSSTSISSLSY

Target | probe-labelled cysteine peptide fold change (10 µM) | probe-labelled cysteine peptide fold change (50 µM)
PHF11_Q9UIL8_135_NYHFFCAK (UniProt Q9UIL8) | -0.0148 | 0.156
PEPD_P12955_158_GVNTDSGSVCR (UniProt P12955) | 0.0721 | -0.0568
PPP1R12C_Q9BZL4_297_LLAEHGGGMDSLTHAGQRPCDLADEEVLSLLEELAR (UniProt Q9BZL4) | 0.136 | -0.278
PECAM1_P16284_109_CTVIVNNK (UniProt P16284) | 0.126 | 0.476
PIK3R4_Q99570_955_EQCNAER (UniProt Q99570) | -0.0631 | -0.105
POLR1C_O15160_214_PVHDDILIAQLRPGQEIDLLMHCVK (UniProt O15160) | -0.00122 | -0.0368
